An excerpt weighted towards active compounds, which were near 3.8% of everything screened.
697 NFkB inh – inhibitors of PMA/ionomycin-induced NF-kB reporter, 697 cells, primary screen, B-cell NF-kB inhibitor project, cell-based, luminescence, uHTS; 697 B-cell NF-kB luciferase reporter, 16 h; inhibition, % at 4 µM; hit rate 0.33% among 330,000; in the data active = inhibition above about 35%
Jurkat NFkB inh – inhibitors of induced NF-kB luciferase reporter, primary screen, TCR NF-kB activation inhibitor project, cell-based, luminescence, uHTS | Jurkat, PMA/ionomycin-induced NF-kB luciferase reporter | inhibition, % at 4 µM | hit rate 0.53% among 330,000; in the data active = inhibition above about 50%
A1 inh – caspase 3/7 activation in MEF A1-2A-BIM cells, primary screen, A1 inhibitor project, cell-based, luminescence, HTS; Caspase-Glo 3/7 luminescence, 3 h; percent of clofoctol response, vehicle zero; caspase activation, % (test concentration not listed); hit rate 0.066% among 330,000; AID 2462, 2010;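 active = over half of replicate activation scores above 10%, or exactly half above 10 with the replicate mean above 10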
NTR1 agonist – agonists of human NTR1, primary screen, imaging, U2OS cells, beta-arrestin-GFP, high content. Neurotensin receptor type 1 (Homo sapiens), P30989. NTR1-U2OS beta-arrestin-GFP spot imaging, agonist mode. activation, % at 20 µM. hit rate 0.17% among 330,000. AID 493036, 2011;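 active = activation at or above 40% of the spot to cytoplasm intensity ratio, with at least 20 cells analyzed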;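 note: 0% = DMSO without peptide and 100% = 100 nM NTR1 peptide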
Target sequence (P30989 whole entry, looked up): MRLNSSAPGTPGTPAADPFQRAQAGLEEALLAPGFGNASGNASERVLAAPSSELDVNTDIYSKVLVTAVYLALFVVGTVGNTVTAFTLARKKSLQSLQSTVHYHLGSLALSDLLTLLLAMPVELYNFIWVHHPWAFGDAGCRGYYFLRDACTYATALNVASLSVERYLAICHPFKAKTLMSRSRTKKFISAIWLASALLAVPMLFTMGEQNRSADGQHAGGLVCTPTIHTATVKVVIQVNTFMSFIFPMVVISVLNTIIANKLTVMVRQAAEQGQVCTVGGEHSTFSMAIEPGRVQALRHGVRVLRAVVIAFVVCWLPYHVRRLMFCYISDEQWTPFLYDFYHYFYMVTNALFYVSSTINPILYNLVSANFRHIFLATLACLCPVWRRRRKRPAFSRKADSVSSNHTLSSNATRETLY
Mdm2 MdmX PPI – inhibitors of human Mdm2-MdmX association, primary screen, cell-based, luminescence, split luciferase, SaOS-2, uHTS; inhibition, % at 8 µM; SaOS-2 split-luciferase Mdm2/MdmX complementation; Protein Mdm4 (Homo sapiens) + E3 ubiquitin-protein ligase Mdm2 (Homo sapiens), …; hit rate 3% among 330,000;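 active = inhibition of at least 50% at 8 µM in the primary screen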
Beta cell apopt – inhibitors of cytokine-induced beta cell apoptosis, primary screen, luminescence; INS-1E cytokine-induced death, ATP luminescence, 48 h; percent of positive-control rescue, neutral wells zero; protection from apoptosis, % (concentration not given with the values); AID 435005, 2010; hit rate 0.8% among 300,000;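 active = Every replicate reaches about 75%, or at least half do and their mean reaches it too, limit read from the data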;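 note: 0% = cytokine-treated negative control wells and 100% = positive control rescue; higher means more ATP so stronger rescue from cytokine killing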
697 NFkB conf – PMA/ionomycin-induced NF-kB reporter inhibitors, 697 retest, confirmation, B-cell NF-kB inhibitor project, cell-based, luminescence, single concentration | AID 449746, 2010 | 697 B-cell NF-kB luciferase, 16 h | hit rate 35% among 2,000 | shares compounds with 697 NFkB inh | inhibition, % at 4 µM; in the data active = inhibition mostly above about 28%, no sharp cut-off; inactive = mostly below about 22%
* marks the source's active call; other numbers are inactive results.

CC1=NN(S(=O)(=O)c2ccc(C)cc2)C(=O)c2ccccc2O1 was read as 697 NFkB inh 14, Jurkat NFkB inh 4, A1 inh 1, NTR1 agonist 0, Mdm2 MdmX PPI -39 and Beta cell apopt -7.
`O=C(NC1CCN(S(=O)(=O)c2ccccc2)CC1)c1ccc(F)cc1` gave 697 NFkB inh 5, Jurkat NFkB inh 3, A1 inh 1, NTR1 agonist 0, Mdm2 MdmX PPI 25 and Beta cell apopt 5.
`N#CC1=C(N)N2C(=C(C#N)C13CCN(Cc1ccccc1)CC3)Nc1ccccc12` gave 697 NFkB inh 5, Jurkat NFkB inh 19, A1 inh 0, NTR1 agonist 0, Mdm2 MdmX PPI -14 and Beta cell apopt -1.
`CC(=O)c1c(C)[nH]c(C(=O)OCCOc2ccccc2)c1C` gave 697 NFkB inh -253, Jurkat NFkB inh -141, A1 inh -1, NTR1 agonist 0, Mdm2 MdmX PPI -11, Beta cell apopt 8 and 697 NFkB conf -402.
`CCC(=O)Nc1cc2nn(-c3ccc(OC)cc3)nc2cc1C` gave 697 NFkB inh -269, Jurkat NFkB inh -59, A1 inh -4, NTR1 agonist 1, Mdm2 MdmX PPI -24 and 697 NFkB conf -212.
Screening O=C(Nc1ccccc1F)C1COc2ccccc2O1 (stereo not given) returned 697 NFkB inh -19, Jurkat NFkB inh -14, A1 inh 2, NTR1 agonist -1, Mdm2 MdmX PPI 4 and Beta cell apopt 4.
COc1ccc(/C=C2\SC(=S)N(CCC(=O)Nc3cccc(C(=O)O)c3)C2=O)cc1 was read as 697 NFkB inh 42*, Jurkat NFkB inh -5, A1 inh -1, NTR1 agonist 2, Mdm2 MdmX PPI 19 and 697 NFkB conf 39*.
Screening Cc1ccc(-c2nn3c(C)nnc3c3ccccc23)cc1S(=O)(=O)NCCN1CCOCC1 returned 697 NFkB inh 53*, Jurkat NFkB inh -6, A1 inh 0, NTR1 agonist 0, Mdm2 MdmX PPI 24, Beta cell apopt 11 and 697 NFkB conf 30*.
`COc1ccc(Cn2c(/C=C/c3ccccc3)nc3ccccc32)cc1` gave 697 NFkB inh -127, Jurkat NFkB inh -121, A1 inh -5, NTR1 agonist -2, Mdm2 MdmX PPI -113 and Beta cell apopt 32.
For Cc1cccc(NC(=O)CCS(=O)(=O)c2ccc3c(c2)NC(=O)CS3)n1 the results were 697 NFkB inh -1, Jurkat NFkB inh 15, A1 inh 0, NTR1 agonist 0, Mdm2 MdmX PPI 11 and Beta cell apopt -8.
`COC(=O)[C@H](C)NC(=O)Nc1cccc(C(F)(F)F)c1` gave 697 NFkB inh 36*, Jurkat NFkB inh 7, A1 inh 0, NTR1 agonist -1, Mdm2 MdmX PPI 1, Beta cell apopt -3 and 697 NFkB conf 2.
For CC1(C)CC1C(=O)Nc1ccc([N+](=O)[O-])cc1Br (stereo not given) the results were 697 NFkB inh 11, Jurkat NFkB inh 3, A1 inh 0, NTR1 agonist 2, Mdm2 MdmX PPI 22 and Beta cell apopt 1.
Cc1ccc(NS(=O)(=O)c2ccc3c(c2)C(=O)c2ccccc2C3=O)c(C)c1 was read as A1 inh 0 and Beta cell apopt 2.
`Cc1cc2occ(CC(=O)NNC(=O)c3ccccc3)c2cc1C` gave 697 NFkB inh -25, Jurkat NFkB inh -5, A1 inh 0, NTR1 agonist 1, Mdm2 MdmX PPI 5 and Beta cell apopt 6.
O=C(CSc1nc2nn(-c3ccccc3)c(=O)c-2c2n1CCCCC2)Nc1ccc(F)cc1F was read as 697 NFkB inh 26, Jurkat NFkB inh 3, A1 inh 1, NTR1 agonist 0, Mdm2 MdmX PPI 24 and Beta cell apopt 4.
CNC(=S)N/N=C/c1cn(CCOc2ccccc2OC)c2ccccc12 was read as 697 NFkB inh 35*, Jurkat NFkB inh -13, A1 inh -1, NTR1 agonist 3, Mdm2 MdmX PPI 40, Beta cell apopt -1 and 697 NFkB conf 15.
`O=C(N/N=C/c1cn(-c2ccccc2)nc1-c1ccccc1)c1ccco1` gave 697 NFkB inh 6, Jurkat NFkB inh -17, A1 inh 0, NTR1 agonist 12, Mdm2 MdmX PPI 6 and Beta cell apopt 2.
Screening CC(C)(C)c1ccc(-c2cc(N)n[nH]2)cc1 returned 697 NFkB inh 44*, Jurkat NFkB inh -50, A1 inh 0, NTR1 agonist 1, Mdm2 MdmX PPI 28, Beta cell apopt -6 and 697 NFkB conf 45*.
For O=C(COC(=O)CCc1nc2ccccc2c(=O)[nH]1)Nc1ccccc1OC(F)F the results were 697 NFkB inh 3, Jurkat NFkB inh -7, A1 inh -1, NTR1 agonist -2, Mdm2 MdmX PPI 21 and Beta cell apopt 1.
O=C(O)CCCCCn1c(SCc2cc(=O)n3ccccc3n2)nc2ccsc2c1=O was read as 697 NFkB inh 36*, Jurkat NFkB inh 7, A1 inh 0, NTR1 agonist 2, Mdm2 MdmX PPI 12, Beta cell apopt -3 and 697 NFkB conf 23.
For OCC[C@@H]1C[C@H](O)[C@@H](O)[C@@]2(Cc3ccccc3O2)O1 the results were 697 NFkB inh 25, Jurkat NFkB inh 6, A1 inh 1, NTR1 agonist -1, Mdm2 MdmX PPI 38 and Beta cell apopt 2.
Brc1cc2[nH]cnc2c2ccccc12 was read as 697 NFkB inh 39*, Jurkat NFkB inh -1, A1 inh 0, NTR1 agonist 2, Mdm2 MdmX PPI 19, Beta cell apopt -21 and 697 NFkB conf 26.
CCOC(=O)N1C2=NC(C(=O)OC)=C(C(=O)OC)[C@@H]3N(C)c4ccc(OC)cc4[C@]23C[C@H]1C(=O)OC was read as 697 NFkB inh 10, Jurkat NFkB inh 18, A1 inh 1, NTR1 agonist 2, Mdm2 MdmX PPI -4 and Beta cell apopt 0.
